Source: ChEMBL document CHEMBL3433997, “St. Jude Leishmania screening dataset” (2016)
“And” between values parts separate entries of the source, which are not always exact repeats. Equal values may be shown once.

What was measured:
Type in all cases: functional
[1] = target: Solute carrier family 2, facilitated glucose transporter member 1 (Homo sapiens) (UniProt P11166); experiment: ST_JUDE_LEISH: Cytotoxicity at 2uM final concentration against transgenic Leishmania Mexicana promastigotes LmGLUT1 that are glucose transport deficient and complemented with the human glucose transporter GLUT1. Activity is measured by DNA content using SYBR green in vitro
[2] = target: Hexose transporter 1 (Plasmodium falciparum) (UniProt O97467); experiment: ST_JUDE_LEISH: Cytotoxicity at 2uM final concentration against transgenic Leishmania Mexicana promastigotes LmPfHT that are glucose transport deficient and complemented with the Plasmodium falciparum hexose transporter. Activity is measured by DNA content using SYBR green in vitro
[3] = target: Glucose transporter (Leishmania mexicana) (UniProt O61059); experiment: ST_JUDE_LEISH: Cytotoxicity at 2uM final concentration against transgenic Leishmania Mexicana promastigotes LmGT2 that are glucose transport deficient and complemented with the L. Mexicana glucose transporter 2. Activity is measured by DNA content using SYBR green in vitro

Chain of Solute carrier family 2, facilitated glucose transporter member 1 (Homo sapiens) (P11166 whole entry): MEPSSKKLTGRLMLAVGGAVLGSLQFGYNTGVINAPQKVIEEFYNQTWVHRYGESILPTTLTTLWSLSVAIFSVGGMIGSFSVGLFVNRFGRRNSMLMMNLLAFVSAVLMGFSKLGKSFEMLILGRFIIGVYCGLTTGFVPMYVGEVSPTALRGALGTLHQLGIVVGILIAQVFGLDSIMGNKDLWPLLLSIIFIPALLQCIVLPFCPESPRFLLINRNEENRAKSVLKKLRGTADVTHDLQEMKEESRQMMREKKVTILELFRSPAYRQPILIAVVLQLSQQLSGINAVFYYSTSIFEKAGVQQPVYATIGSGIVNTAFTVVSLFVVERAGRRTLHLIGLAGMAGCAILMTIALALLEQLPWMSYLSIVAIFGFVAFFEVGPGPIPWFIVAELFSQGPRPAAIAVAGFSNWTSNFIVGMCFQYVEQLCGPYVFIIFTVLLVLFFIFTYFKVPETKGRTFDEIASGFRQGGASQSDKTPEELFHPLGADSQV

| SMILES | inhibition [1] | inhibition [2] | inhibition [3] |
| --- | --- | --- | --- |
| COc1ccc(OC)c(C=CC(=O)NC2CCC(CN3CCC(c4c[nH]c5ccccc45)CC3)CC2)c1 (stereo unspecified) | -2.94% | -0.24% | -0.07% |
| COc1cccc(CN2CCC(CCOC(c3ccccc3)c3ccccc3)CC2)c1O | 2.87% | -0.08% | -0.42% |
| CN(C)c1cccc(CN2CC=C(c3c[nH]c4ccc(Cl)cc34)CC2)c1 | 8.22% | 6.95% | 4.91% |
| COc1ccc(CCNCc2ccc3nc(N)c(C)cc3c2)cc1 | 0.92% | 2.14% | 3.68% |
| CC(=O)N(Cc1ccc(-c2ccc(CNCCc3ccccc3)cc2)cc1)C1CCN(Cc2ccccc2)CC1 | 1.67% | 1.69% | 1.11% |
| O=C(/C=C/c1cc([N+](=O)[O-])ccc1Cl)NC1CCC(CN2CCC(c3c[nH]c4ccccc34)CC2)CC1 (stereo unspecified) | 2.1% | 1.69% | 2.13% |
| O=C(/C=C/c1ccc(Cl)c(Cl)c1)N1CCC2CC(N3CCC(c4c[nH]c5ccccc45)CC3)CCC2C1 (stereo unspecified) | 3.41% | -0.87% | 0.24% |
| Cc1[nH]c2ccccc2c1C1=CCN(CCCCCNC(=O)/C=C/c2ccc(Cl)c(Cl)c2)CC1 | 5.3% | 5.72% | 5.48% |
| Cc1ccc(C(=O)Nc2ccnc(N(C)C3CCN(Cc4cccc(O)c4)CC3)c2)cn1 | 3.48% | 1.94% | 1.3% |
| O=C(Nc1ccccc1Cl)NC1CCC(CN2CCC(c3c[nH]c4ccccc34)CC2)CC1 (stereo unspecified) | 4.02% and 5.1% | 3.83% and 5.22% | -1.83% and 3.04% |
| CC(Cc1ccc(NC(=O)CCCc2ccccc2)cc1)NCCc1cccc(Cl)c1 (stereo unspecified) | 1.2% | 0.72% | 2.44% |
| CN1CCN(c2ccc3[nH]c(-c4ccc5[nH]c(-c6ccc(O)cc6)nc5c4)nc3c2)CC1 | 4.92% | 5.09% | 2.92% |
